According to PubChem BioAssay (NCATS):
Values joined by “and” are separate entries in the source; they are usually repeats but may differ in a detail not shown here. Equal values may be shown once. Results filed as inconclusive are left out. Where a call stands in place of a potency, no number is given. Active and inactive are the calls of the source. Unless noted, calls come from the whole dose curve.

Biological target: Glucocorticoid receptor (Homo sapiens) (UniProt P04150)
Assay: qHTS assay for small molecule agonists of glucocorticoid receptor signaling (AID 588532; active = well fitted curve in the direction sought with a large enough effect in the signal ratio, with a control signal flat; the % refers to the signal ratio)
Conditions: HeLa MMTV-bla, beta-lactamase ratio, agonist, 18 h; activation: stronger effect = higher value, percent of dexamethasone control, DMSO zero
Summary of the method: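 Using MMTV-bla HeLa cells in medium with 1% stripped FBS and 25 mM HEPES, compounds were titrated and incubated overnight-length (18 h). Beta-lactamase cleavage of CCF4 was quantified by dual-emission fluorescence.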

Sequence of Glucocorticoid receptor (Homo sapiens) (P04150 whole entry, looked up): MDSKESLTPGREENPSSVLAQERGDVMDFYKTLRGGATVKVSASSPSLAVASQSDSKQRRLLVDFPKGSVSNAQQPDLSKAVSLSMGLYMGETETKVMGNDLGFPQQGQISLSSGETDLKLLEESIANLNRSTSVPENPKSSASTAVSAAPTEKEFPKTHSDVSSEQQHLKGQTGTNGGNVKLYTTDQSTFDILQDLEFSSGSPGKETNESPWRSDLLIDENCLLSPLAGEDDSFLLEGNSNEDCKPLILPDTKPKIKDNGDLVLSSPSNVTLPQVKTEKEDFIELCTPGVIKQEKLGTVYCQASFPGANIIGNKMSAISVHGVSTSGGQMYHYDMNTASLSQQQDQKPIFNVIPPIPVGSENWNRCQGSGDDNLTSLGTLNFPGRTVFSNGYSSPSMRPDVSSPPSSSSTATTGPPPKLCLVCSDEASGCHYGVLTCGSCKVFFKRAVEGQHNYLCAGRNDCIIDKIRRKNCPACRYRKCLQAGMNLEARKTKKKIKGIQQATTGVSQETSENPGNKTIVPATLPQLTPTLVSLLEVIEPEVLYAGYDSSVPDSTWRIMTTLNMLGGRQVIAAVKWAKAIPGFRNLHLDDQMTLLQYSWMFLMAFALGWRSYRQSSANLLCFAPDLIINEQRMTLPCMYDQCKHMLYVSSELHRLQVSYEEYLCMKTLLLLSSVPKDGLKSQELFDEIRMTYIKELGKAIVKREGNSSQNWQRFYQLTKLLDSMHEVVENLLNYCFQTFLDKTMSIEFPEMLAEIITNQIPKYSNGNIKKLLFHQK

SMILES | activation
O=C(O)COc1ccc(Cl)cc1 | -1.72% (inactive)
CCC(CC)Nc1c([N+](=O)[O-])cc(C)c(C)c1[N+](=O)[O-] | -2.05% (inactive)
C1=Cc2cccc3cccc1c23 | -9.46% (inactive)
[CH3][Sn]([Cl])([Cl])[Cl] | -3.55% (inactive)
CCC(C)Nc1c([N+](=O)[O-])cc(C(C)(C)C)cc1[N+](=O)[O-] (stereo not drawn) | -11.2% (inactive)

Biological target: Glucocorticoid receptor (Homo sapiens) (UniProt P04150)
Assay: qHTS assay for small molecule antagonists of glucocorticoid receptor signaling (AID 588533; active = well fitted inhibition curve with a large enough effect in the signal ratio, with a control signal flat, not every such curve was filed as active; the % refers to the signal ratio;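 note: cells stimulated with 2 nM dexamethasone as agonist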)
Conditions: HeLa MMTV-bla, GRE beta-lactamase ratio, antagonist mode, 18 h; series mostly up to 76.8 µM
Summary of the method: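 Antagonist-mode qHTS: compound titrations added to GRE-bla HeLa cells, then dexamethasone 2 nM final; 18 h, 37 C. CCF4 FRET fluorescence normalized to dexamethasone and DMSO; IC50 from Hill fit.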

SMILES | Potency
O=C(O)COc1ccc(Cl)cc1 | inactive
CCC(CC)Nc1c([N+](=O)[O-])cc(C)c(C)c1[N+](=O)[O-] | inactive
C1=Cc2cccc3cccc1c23 | inactive
[CH3][Sn]([Cl])([Cl])[Cl] | inactive
CCC(C)Nc1c([N+](=O)[O-])cc(C(C)(C)C)cc1[N+](=O)[O-] (stereo not drawn) | inactive

Biological target: Peroxisome proliferator-activated receptor delta (Homo sapiens) (UniProt Q03181)
Assay: qHTS assay for small molecule agonists of peroxisome proliferator-activated receptor delta signaling (AID 588534)
Conditions: HEK293T PPARdelta-UAS-bla, beta-lactamase ratio, 18 h; series mostly up to 76.7 µM
Summary of the method: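 Titration series tested in agonist mode on beta-lactamase reporter cells; 18 hrs at 37 C after a 5 hr pre-incubation. Readout: CCF4 fluorescence, 2 hrs RT. Hill equation gives EC50 and maximal response.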

Sequence of Peroxisome proliferator-activated receptor delta (Homo sapiens) (Q03181 whole entry, looked up): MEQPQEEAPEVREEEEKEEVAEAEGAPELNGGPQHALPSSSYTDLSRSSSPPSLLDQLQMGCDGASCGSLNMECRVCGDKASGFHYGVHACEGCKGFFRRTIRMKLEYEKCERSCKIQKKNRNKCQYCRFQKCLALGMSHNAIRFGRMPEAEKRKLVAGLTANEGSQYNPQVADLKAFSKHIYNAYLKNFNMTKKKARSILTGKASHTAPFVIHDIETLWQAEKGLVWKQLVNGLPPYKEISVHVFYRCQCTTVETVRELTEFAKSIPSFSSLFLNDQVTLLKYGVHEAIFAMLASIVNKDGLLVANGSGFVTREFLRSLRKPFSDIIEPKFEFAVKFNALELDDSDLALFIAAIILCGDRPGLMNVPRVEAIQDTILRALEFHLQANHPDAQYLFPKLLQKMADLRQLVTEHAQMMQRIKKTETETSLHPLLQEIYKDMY

SMILES | outcome
O=C(O)COc1ccc(Cl)cc1 | inactive
Cc1cc(C)c(N)cc1C | inactive
Nc1cccc(C(F)(F)F)c1 | inactive
CCCCC(CC)COC(=O)CCCCC(=O)OCC(CC)CCCC (stereo not drawn) | inactive
Cc1cc([N+](=O)[O-])ccc1N | inactive
CN(C)CCCCCCN(C)C | inactive
Cc1ccc([N+](=O)[O-])cc1N | inactive
CCC(CC)Nc1c([N+](=O)[O-])cc(C)c(C)c1[N+](=O)[O-] | inactive
Nc1ccccc1O | inactive
C1=Cc2cccc3cccc1c23 | inactive
CCOP(=O)(OCC)Oc1ccc([N+](=O)[O-])cc1 | inactive
CN(C)c1ccc(Cc2ccc(N(C)C)cc2)cc1 | inactive
ClC(Cl)Cl | inactive
Cc1ccc2ccc3cccc4ccc1c2c34 | inactive
O=[N+]([O-])c1cc(C(F)(F)F)c(Cl)c([N+](=O)[O-])c1Nc1ncc(C(F)(F)F)cc1Cl | inactive
[CH3][Sn]([Cl])([Cl])[Cl] | inactive
c1ccc(-c2ccc(-c3ccccc3)cc2)cc1 | inactive
c1ccc2c(c1)ccc1c3ccccc3ccc21 | inactive
CCC(C)Nc1c([N+](=O)[O-])cc(C(C)(C)C)cc1[N+](=O)[O-] (stereo not drawn) | inactive
CCCCC(CC)COP(=O)(OCC(CC)CCCC)OCC(CC)CCCC (stereo not drawn) | inactive
Nc1ccc(Cl)cc1Cl | inactive

System: not listed separately
Assay: qHTS assay for small molecule antagonists of peroxisome proliferator-activated receptor delta signaling (AID 588535);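 note: cells co-treated with a PPAR-delta agonist as stimulator during compound exposure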
Conditions: HEK293T PPARd-UAS-bla, beta-lactamase FRET ratio, 18 h; 460 nm channel
Summary of the method: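 Antagonist-mode qHTS using GeneBLAzer PPAR-delta-UAS-bla HEK293T cells; compound exposure 18 hrs at 37 C over a titration. Ratiometric CCF4 fluorescence at 460/530 nm; concentration-response points fitted to the Hill equation.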

SMILES | max response
O=C(O)COc1ccc(Cl)cc1 | 9.9%
CCC(CC)Nc1c([N+](=O)[O-])cc(C)c(C)c1[N+](=O)[O-] | -38.2%
C1=Cc2cccc3cccc1c23 | -1.47%
c1ccccc1 | -9.22% and -21.5% and 24.9%
CCOP(=O)(OCC)Oc1ccc([N+](=O)[O-])cc1 | -45.6%
[CH3][Sn]([Cl])([Cl])[Cl] | -4.62%
CCC(C)Nc1c([N+](=O)[O-])cc(C(C)(C)C)cc1[N+](=O)[O-] (stereo not drawn) | -21.7%
